# Screening data from PubChem.
# MEKK3 PB1 HTS: modulators of MEKK3-MEK5 PB1 binding, primary screen, biochemical, wildtype MEKK3, multiplex bead flow cytometry, Alexa488-MEK5; Mitogen-activated protein kinase kinase kinase 3 (Homo sapiens), Q99759; bead-based flow cytometry, Alexa488-MEK5 binding to MEKK3; actives lie on both sides; 0 = blocked by unlabeled MEK5, 100 = vehicle; binding response (% of control), % at 10 µM; 290,000 tested, 1.4% active; AID 1529, 2009;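 active = binding response more than 3 SD above or below the average of its plate-row segment, actives on both sides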;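 also: Alexa488 bead fluorescence after subtracting the streptavidin-only scavenger bead signal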
# MEKK2mut PB1 HTS: MEK5 binding signal on mutant MEKK2 PB1, primary screen, biochemical, multiplex bead flow cytometry, Alexa488-MEK5; Alexa488-MEK5 binding to MEKK2 mutant; AID 1530, 2009; 290,000 tested, 0.35% active; percent response, % at 10 µM; in the data active = percent response above about 24%, passing the limit was not always enough
# MEKK2wt PB1 HTS: modulators of MEK5 binding to wildtype MEKK2, primary screen, biochemical, multiplex bead flow cytometry, Alexa488-MEK5. Mitogen-activated protein kinase kinase kinase 2 (Homo sapiens), Q9Y2U5. AID 1531, 2009. Alexa488-MEK5 binding to MEKK2 WT; actives lie on both sides. binding response (% of control), % at 10 µM. 290,000 tested, 1.1% active; in the data active = binding response below about 67% or above about 130%
# dFosB act: activators of delta FosB homodimer, primary screen, biochemical, fluorescence polarization, TAMRA-CDK5 oligo, single point. Protein FosB (Mus musculus), P13346. purified delta FosB; percent of positive-control signal above neutral wells. activation, % at 25 µM. 340,000 tested, 0.99% active;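 active = mean activation above about 17%, with every replicate also reaching it, limit read from the data, passing the limit was not always enough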
# Target sequence (P13346 whole entry, looked up): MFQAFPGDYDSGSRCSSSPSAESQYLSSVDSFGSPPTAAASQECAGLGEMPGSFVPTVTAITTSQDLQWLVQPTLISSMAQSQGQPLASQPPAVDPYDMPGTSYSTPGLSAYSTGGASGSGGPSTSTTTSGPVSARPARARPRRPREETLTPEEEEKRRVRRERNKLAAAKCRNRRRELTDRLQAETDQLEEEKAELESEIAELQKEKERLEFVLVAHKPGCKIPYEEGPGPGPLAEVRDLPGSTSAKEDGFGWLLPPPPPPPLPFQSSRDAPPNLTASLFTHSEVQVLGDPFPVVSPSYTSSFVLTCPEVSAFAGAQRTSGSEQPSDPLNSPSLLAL
# DNA FID counter: compounds displacing fluorescent DNA intercalator, primary screen, artefact control for HCV NS3 helicase inhibitor project, biochemical, FID fluorescence. inhibition, % at 7.9 µM. DNA fluorescent intercalator displacement. AID 1845, 2009. 290,000 tested, 0.17% active; in the data active = inhibition above about 37%;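 also: 0% = vehicle and 100% = reference compound; higher means more ethidium bromide displaced from hairpin DNA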
# MEKK2wt confirm: modulators of MEK5 binding to wildtype MEKK2, confirmation, biochemical, single concentration, multiplex bead flow cytometry; shares compounds with MEKK3 PB1 HTS; Alexa488-MEK5 binding to MEKK2 WT; actives lie on both sides; binding response (% of control), % at 10 µM; 5,900 tested, 2.4% active; AID 1892, 2009; in the data active = binding response below about 16% or above about 210%; inactive = in between
# MEKK2mut-MEK5: mutant MEKK2 PB1-MEK5 binding signal retest – biochemical, single concentration, multiplex bead flow cytometry, confirmation; shares compounds with MEKK3 PB1 HTS; Alexa488-MEK5 binding to MEKK2 mutant; percent response, % at 10 µM; 5,900 tested, 2% active; in the data active = percent response mostly above about 71%, no sharp cut-off; inactive = mostly below about 38%;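 also: higher means compound restores mutant binding toward wildtype level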
# MEKK3 confirm: MEKK3 wild-type PB1 binding to MEK5, inhibitors, confirmation, biochemical, bead multiplex flow cytometry, single concentration, wildtype; shares compounds with MEKK3 PB1 HTS; Alexa488-MEK5 binding to MEKK3; stronger effect = lower value; binding response (% of control), % at 10 µM; 5,900 tested, 1.8% active;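 active = binding response below 72% of control, or above a set upper limit, though filed actives all read lower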;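 also: 100% = DMSO only wells and 0% = binding blocked by excess unlabeled MEK5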
# Active calls of the source: *; nt = no result shown; [ ] = another dose, or the depositor's remark. Sampled rows, rich in hits. Any-hit rate of the full collection: about 2.9%.
SMILES,MEKK3 PB1 HTS,MEKK2mut PB1 HTS,MEKK2wt PB1 HTS,dFosB act,DNA FID counter,MEKK2wt confirm,MEKK2mut-MEK5,MEKK3 confirm
Cc1cccc2cncc(OCc3nnc(SC(F)F)n3C)c12,73*[inhibitor],-2,80,-8,-14,107,5,108
Cc1ccc(Nc2ncnc(N)n2)cc1C,103,-6,96,-5,-1,nt,nt,nt
CC(=O)c1ccc(-c2ccccc2OC(F)(F)F)o1,49*[inhibitor],-22,61,-1,-3,100,-9,98
CCN(C(=O)c1cn(C)c(=O)c2cc(OC)c(OC)cc12)c1cc(C)ccc1C,1.0*[inhibitor],-9,-2.0*[inhibitor],-2,-37,98,-5,102
COc1ccccc1N1CCN(C2CCCN(Cc3ccccc3OCCO)C2)CC1 (configuration not stated),104,13,112,1,2,nt,nt,nt
CCOc1ccc(NC(=O)CN2C(=O)CSc3ccc(S(=O)(=O)N4CCCC4)cc32)cc1,100,4,106,-4,-30,nt,nt,nt
CC(=O)Nc1ccc(OCC(O)Cn2c3ccccc3c3ccccc32)cc1 (configuration not stated),176*,2,120,-7,-16,-6.0*[inhibitor],-3,84
CN1CCN(c2cc3c(c4c2[nH]c2ccccc24)C(=O)CC(C)(C)C3)CC1,115,36*,159*,7,26,147,44,105
Cc1[nH]c2ccccc2c(=O)c1C(=O)/C=C/c1ccccc1,119,23,119,0,-4,nt,nt,nt
COc1ccc(C2CC(c3cccs3)=NN2S(C)(=O)=O)cc1OC (configuration not stated),80,70*,nt,-3,-10,100,5,99
O=C(CSc1nnc(-c2ccccc2)n1C1CCCCC1)N1CCCC1,74*[inhibitor],-8,79,3,-31,112,8,111
CCC1SC2=NC(C)=C(C(=O)OCCOC)C(/C=C/c3ccccc3OC)N2C1=O (configuration not stated),124*,5,116,-11,-27,95,-6,100
CCOC(=O)c1cc(-c2ccccc2)sc1NC(=O)CC,105,2,102,-2,-2,nt,nt,nt
CCOC(=O)C(NC(=O)Nc1ccc(F)cc1F)(Oc1ccccc1)C(F)(F)F (configuration not stated),120,0,109,5,-2,nt,nt,nt
O=[N+]([O-])c1cccc(-c2nc3ccc([N+](=O)[O-])cc3[nH]2)c1,128*,1,113,6,5,104,4,95
COc1ccc(C(=O)Cn2nc(CNc3ccc(Br)cc3)[n+]3c2CCCCC3)cc1,103,5,150*,-6,22,148,20,107
CCCCNc1nc(N)ncc1[N+](=O)[O-],104,6,93,0,-2,nt,nt,nt
CC1CCCC(NS(=O)(=O)c2cccc3nsnc23)C1C (configuration not stated),102,4,101,-10,-26,nt,nt,nt
Cc1ccc(/C=C2\CCC3=C2OC(N)=C(C#N)C3c2ccc(C)cc2)cc1 (configuration not stated),118,108*,101,-3,-15,92,-17,95
C[C@H](O)[C@@H]1C(=O)N2CCc3ccc(N4CCOCC4)cc3[C@@H]2C[C@@H]1N(C)C(=O)Nc1ccccc1,nt,nt,nt,-2,nt,nt,nt,nt
